Activity calls are given as the source filed them. Rule for the calls: active = hit-call score of the fitted dose curve at least 0.9, where 1 is the maximum; inactive = score below 0.9.
Assays:
Details in all cases: mRNA level, 48 h; actives raise or lower the signal
[1] = read-out: Interleukin 6 Receptor (IL6R), IL6R (gene 3570); assay: LTEA_HepaRG_IL6R: Life Technologies and Expression Analysis (LTEA) Assay for Interleukin 6 Receptor (IL6R) using HepaRG (AID 2283510);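 for AC50: differentiated human HepaRG liver cells in serum-free induction medium; TaqMan qRT-PCR signal normalized to ACTB GAPDH and POLR2A housekeeping genes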
In short: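 Concentration-response in human liver HepaRG cells: eight concentrations from 100 uM downward by half-logs, 48 h exposure, 0.5% DMSO vehicle. IL6R mRNA change measured by qRT-PCR and fitted in both directions relative to vehicle.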

[2] = read-out: Potassium channel subfamily K member 1 (KCNK1), KCNK1 (gene 3775); assay: LTEA_HepaRG_KCNK1: Life Technologies and Expression Analysis (LTEA) Assay for Potassium channel subfamily K member 1 (KCNK1) using HepaRG (AID 2283511)
In short: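 Differentiated HepaRG cells, 48 h exposure in serum-free induction medium with 0.5% DMSO; 8 concentrations, half-log from 100 uM, duplicate. KCNK1 mRNA by qRT-PCR, normalized to ACTB, GAPDH, POLR2A; bidirectional fit vs DMSO.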

[3] = read-out: Keratin 19 (KRT19), KRT19 (gene 3880); assay: LTEA_HepaRG_KRT19: Life Technologies and Expression Analysis (LTEA) Assay for Keratin 19 (KRT19) using HepaRG (AID 2283512)
In short: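 Differentiated HepaRG cells in serum-free induction medium, exposed 48 h in duplicate to 8 half-log concentrations up to 100 uM in 0.5% DMSO. KRT19 mRNA by qRT-PCR, normalized to ACTB, GAPDH, POLR2A; bidirectional fit vs DMSO.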

[4] = read-out: JUN Transcription Factor, JUN (gene 3725); assay: LTEA_HepaRG_JUN: Life Technologies and Expression Analysis (LTEA) Assay for JUN Transcription Factor using HepaRG (AID 2283513)
In short: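 Human HepaRG liver cells receive test chemicals in 0.5% DMSO for 48 h across an eight-point range topping at 100 uM. Expression changes in JUN are scored in both directions against the DMSO vehicle.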

[5] = read-out: Lipase C (LIPC), LIPC (gene 3990); assay: LTEA_HepaRG_LIPC: Life Technologies and Expression Analysis (LTEA) Assay for Lipase C (LIPC) using HepaRG (AID 2283514)
In short: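 HepaRG cells, 48 h after plating, treated in duplicate for 48 h in serum-free induction medium over 8 half-log concentrations from 100 uM, 0.5% DMSO. LIPC mRNA by TaqMan qRT-PCR normalized to ACTB/GAPDH/POLR2A; bidirectional fit versus DMSO.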

[6] = read-out: Lipoprotein lipase (LPL), LPL (gene 4023); assay: LTEA_HepaRG_LPL: Life Technologies and Expression Analysis (LTEA) Assay for Lipoprotein lipase (LPL) using HepaRG (AID 2283515)
In short: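 Differentiated HepaRG cells, plated 48 h, then exposed 48 h in serum-free induction medium to 8 concentrations (top 100 uM, half-log steps) in 0.5% DMSO, duplicate. LPL mRNA measured by qRT-PCR, normalized to ACTB, GAPDH and POLR2A.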

[7] = read-out: MicroRNA 122 (MIR122), gene 406906; assay: LTEA_HepaRG_MIR122: Life Technologies and Expression Analysis (LTEA) Assay for MicroRNA 122 (MIR122) using HepaRG (AID 2283516); note: the transcript read is the microRNA miR-122
In short: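 HepaRG, 48 h exposure, 8-pt half-log from 100 uM, 0.5% DMSO; TaqMan qRT-PCR; bidirectional fit vs DMSO.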

[8] = read-out: matrix metalloproteinase-10 (MMP10), MMP10 (gene 4319); assay: LTEA_HepaRG_MMP10: Life Technologies and Expression Analysis (LTEA) Assay for matrix metalloproteinase-10 (MMP10) using HepaRG (AID 2283517)
In short: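 Differentiated HepaRG cells in serum-free induction medium exposed 48 h in duplicate to 8-point half-log series up to 100 uM in 0.5% DMSO. mRNA quantified by qRT-PCR, normalised to ACTB, GAPDH, POLR2A; bidirectional fit versus DMSO.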

MYC, MYC (gene 4609) = assay: LTEA_HepaRG_MYC: Life Technologies and Expression Analysis (LTEA) Assay for MYC using HepaRG (AID 2283518)
In short: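 Differentiated HepaRG cells exposed 48 h in serum-free induction medium to 8 concentrations (top 100 uM, half-log steps; 0.5% DMSO), duplicate. MYC mRNA measured by Fluidigm qRT-PCR, normalized to ACTB, GAPDH, POLR2A; bidirectional fit versus DMSO.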

[9] = read-out: matrix metalloproteinase-3 (MMP3), MMP3 (gene 4314); assay: LTEA_HepaRG_MMP3: Life Technologies and Expression Analysis (LTEA) Assay for matrix metalloproteinase-3 (MMP3) using HepaRG (AID 2283519)
In short: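 HepaRG cells (~100,000/well) in serum-free induction medium were dosed in duplicate for 48 h with an 8-point half-log series from 100 uM, 0.5% DMSO. MMP3 mRNA was quantified by Fluidigm TaqMan qRT-PCR, normalized to three housekeeping genes.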

Row | SMILES | outcome [1] | outcome [2] | outcome [3] | outcome [4] | outcome [5] | outcome [6] | outcome [7] | outcome [8] | outcome (MYC, MYC (gene 4609)) | outcome [9] | AC50 [1] | AC50 [3] | AC50 [5] | AC50 [6] | AC50 (MYC, MYC (gene 4609)) | AC50 [2] | AC50 [7] | AC50 [9]
1 | Cc1c(COC(=O)[C@@H]2[C@H](/C=C(\Cl)C(F)(F)F)C2(C)C)cccc1-c1ccccc1 | inactive | inactive | inactive | inactive | inactive | inactive | inactive | inactive | inactive | inactive | – | – | – | – | – | – | – | –
2 | COCc1cnc(C2=NC(C)(C(C)C)C(=O)N2)c(C(=O)O)c1 (stereo not drawn) | inactive | inactive | inactive | inactive | inactive | inactive | inactive | inactive | inactive | inactive | – | – | – | – | – | – | – | –
3 | CC(C)NC(=O)N1CC(=O)N(c2cc(Cl)cc(Cl)c2)C1=O | – | inactive | – | inactive | – | – | inactive | inactive | – | inactive | 2.86 µM (active) | 20.3 µM (active) | 10.2 µM (active) | 14.6 µM (active) | 13.2 µM (active) | – | – | –
4 | CN/C(=N\[N+](=O)[O-])NCc1cnc(Cl)s1 | inactive | – | – | inactive | inactive | inactive | inactive | inactive | inactive | inactive | – | 17.8 µM (active) | – | – | – | 50 µM (active) | – | –
5 | COP(=S)(OC)SCn1nnc2ccccc2c1=O | inactive | inactive | inactive | inactive | inactive | inactive | inactive | inactive | inactive | inactive | – | – | – | – | – | – | – | –
6 | O=P(O)(O)CCCl | inactive | inactive | inactive | inactive | inactive | inactive | inactive | inactive | inactive | inactive | – | – | – | – | – | – | – | –
7 | CC(C)Nc1nc(Cl)nc(NC(C)C)n1 | inactive | inactive | inactive | inactive | inactive | inactive | inactive | inactive | inactive | inactive | – | – | – | – | – | – | – | –
8 | Cc1cnc(C2=NC(C)(C(C)C)C(=O)N2)c(C(=O)O)c1 (stereo not drawn) | inactive | inactive | inactive | inactive | inactive | inactive | inactive | inactive | inactive | inactive | – | – | – | – | – | – | – | –
9 | C=C(C)CN(CC)c1c([N+](=O)[O-])cc(C(F)(F)F)cc1[N+](=O)[O-] | inactive | inactive | inactive | inactive | inactive | inactive | inactive | inactive | inactive | inactive | – | – | – | – | – | – | – | –
10 | Cn1c(-c2ccccc2)cc(-c2ccccc2)[n+]1C | inactive | inactive | – | inactive | – | – | – | – | – | – | – | 24 µM (active) | 28 µM (active) | 11.4 µM (active) | 3.12 µM (active) | – | 28.7 µM (active) | 88.9 µM (active)
11 | CC(C)C1(C)N=C(c2ncccc2C(=O)O)NC1=O (stereo not drawn) | inactive | inactive | – | inactive | inactive | inactive | inactive | inactive | inactive | inactive | – | – | – | – | – | – | – | –
12 | CCC(C)n1c(=O)[nH]c(C)c(Br)c1=O (stereo not drawn) | – | inactive | – | inactive | – | – | – | inactive | – | inactive | 6.3 µM (active) | 11.8 µM (active) | 23.3 µM (active) | 14.4 µM (active) | 24.8 µM (active) | – | 10.4 µM (active) | –
13 | COCC(=O)N(c1c(C)cccc1C)C(C)C(=O)OC (stereo not drawn) | inactive | inactive | inactive | inactive | inactive | inactive | inactive | inactive | inactive | inactive | – | – | – | – | – | – | – | –
14 | CCCN(CC)CC1COC2(CCC(C(C)(C)C)CC2)O1 (stereo not drawn) | inactive | inactive | inactive | inactive | inactive | inactive | inactive | inactive | inactive | inactive | – | – | – | – | – | – | – | –
15 | CCSC(=O)N1CCCCCC1 | inactive | inactive | inactive | inactive | inactive | inactive | inactive | inactive | inactive | inactive | – | – | – | – | – | – | – | –
16 | Cc1nc(N(C)C)nc(OC(=O)N(C)C)c1C | inactive | inactive | inactive | inactive | inactive | inactive | inactive | inactive | inactive | inactive | – | – | – | – | – | – | – | –
